Screens (PubChem BioAssay)
A selection: hits, their analogues and other compounds. The true share with any hit is near 4%.
ERAP1 inh – human ERAP1 aminopeptidase inhibitors, primary screen, biochemical, single point, plate reader; hit rate 0.15% among 340,000; AID 652197, 2013; Endoplasmic reticulum aminopeptidase 1 (Homo sapiens), Q9NZ08; inhibition, % at 10.7 µM; recombinant ERAP1, Leu-AMC fluorescence, 60 min;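 active = mean replicate inhibition of at least 30%, or all replicates individually reaching that 30% level; inactive = mean below 30% and not every replicate reaching it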;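 also: 0% = neutral control wells and 100% = L-leucinethiol positive control wells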
DENV2 CPE – inhibitors of DENV2 cytopathic effect, primary screen, cell-based, plate reader, single concentration; DENV2-infected cells, cytopathic effect rescue; CPE inhibition, % at 9.99 µM; hit rate 1.7% among 350,000; in the data active = CPE inhibition above about 20%, passing the limit was not always enough; inconclusive = no clear call, values can overlap the other calls; tested in BHK-21 cells;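 also: 0% = median of neutral control wells and 100% = median of positive control wells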
RAD52 anneal inh – RAD52 DNA annealing inhibitors, primary screen, biochemical, FRET, single point, set 2; inhibition, % at 18.7 µM; recombinant RAD52 DNA annealing, FRET fluorescence; hit rate 0.46% among 360,000; DNA repair protein RAD52 homolog (Homo sapiens), P43351;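 active = every replicate showing at least 50% inhibition; inconclusive = mean inhibition at least 50% but not in every replicate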
Target sequence (P43351 whole entry, looked up): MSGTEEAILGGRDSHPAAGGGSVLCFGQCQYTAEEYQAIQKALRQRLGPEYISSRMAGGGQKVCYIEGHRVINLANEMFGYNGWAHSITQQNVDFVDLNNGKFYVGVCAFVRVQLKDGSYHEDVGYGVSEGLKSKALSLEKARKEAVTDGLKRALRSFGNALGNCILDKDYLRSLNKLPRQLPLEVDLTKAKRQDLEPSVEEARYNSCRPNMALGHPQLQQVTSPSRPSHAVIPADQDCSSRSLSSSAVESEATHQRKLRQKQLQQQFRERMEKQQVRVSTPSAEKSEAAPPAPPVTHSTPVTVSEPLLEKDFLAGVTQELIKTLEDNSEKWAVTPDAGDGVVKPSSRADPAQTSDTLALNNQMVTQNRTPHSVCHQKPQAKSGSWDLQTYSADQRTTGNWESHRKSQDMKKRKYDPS
MLL AF4-AF9 inh – inhibitors of AF4 peptide binding to AF9, primary screen, biochemical, AlphaScreen, biotin-AF4 peptide, FLAG-AF9, single point | Protein AF-9 (Homo sapiens), P42568 | inhibition, % at 10 µM | hit rate 0.47% among 350,000 | AID 651704, 2012;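 active = every replicate reaching a set inhibition limit, whatever the replicate mean, cut at about 25% in these data; inconclusive = mean inhibition reaches that limit but some replicates miss it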;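 also: 0% = plate neutral control median and 100% = total signal loss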
FGF22 binding – binders of human FGF22 protein, primary screen, FGF22 synaptogenesis inhibitor project, biophysical, thermal shift, single point; recombinant FGF22 thermal shift, SYPRO orange fluorescence; percent of sucrose octasulfate shift, DMSO zero; Fibroblast growth factor 22 (Homo sapiens), Q9HCT0; activity (Tm shift, normalised), % at 9.99 µM; hit rate 1.5% among 340,000;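 active = mean Tm shift, scaled 0 neutral to 100 positive control, at about 1.3% or above, every replicate too, limit read from the data; inconclusive = no clear call, values can overlap the other calls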
Target sequence (Q9HCT0 whole entry, looked up): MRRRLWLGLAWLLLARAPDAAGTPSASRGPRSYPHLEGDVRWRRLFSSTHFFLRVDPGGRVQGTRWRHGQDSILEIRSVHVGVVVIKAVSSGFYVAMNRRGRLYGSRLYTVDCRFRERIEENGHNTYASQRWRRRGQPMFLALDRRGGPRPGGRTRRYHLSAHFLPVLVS
* hit, by the source's call; ? = inconclusive; · = no result shown.

SMILES | ERAP1 inh | DENV2 CPE | RAD52 anneal inh | MLL AF4-AF9 inh | FGF22 binding
CCCCCc1ccc(-c2cn(CCc3c[nH]c4ccccc34)nn2)cc1 | -7 | · | -8 | 1 | 0
C[C@H]1CN([C@@H](C)CO)S(=O)(=O)c2ccc(C3=CCCC3)cc2O[C@@H]1CN(C)S(=O)(=O)c1ccc(F)cc1 | -2 | 69* | -11 | 2 | 0
COc1cc(-c2cnc3c(NC=O)cc(-c4ccccc4)cn23)cc(OC)c1OC | 0 | 13 | -25 | 0 | 0
COc1ccc2c(C)cc(N3CCN(Cc4ccccc4)CC3)nc2c1 | 37* | ? | 1 | 5 | 0
CCSc1nnc(CSc2ncccn2)n1C | 3 | 1 | -9 | -1 | 44*
Cc1ccc(Nc2c(-c3ccccn3)nc3ccc(C)cn23)cc1 | 5 | -16 | -6 | · | 0
C[C@@H]1CN([C@H](C)CO)C(=O)c2cc(C#CC3CCCCC3)cnc2O[C@H]1CN(C)C(=O)C1CCCCC1 | -2 | 1 | 2 | 6 | 0
CCCN1[C@H](C(=O)N[C@@H](C)c2ccccc2)[C@@H](CO)[C@@H]2Cn3c(ccc(-c4cccc(F)c4)c3=O)[C@@H]21 | 0 | 2 | -6 | 7 | 0
CO[C@H]1CN(C)C(=O)c2ccc(NC(C)=O)cc2OC[C@@H](C)NC[C@@H]1C | -1 | 5 | 1 | -2 | 0
Nc1ncnc2c1ncn2[C@@H]1O[C@H](CO)[C@@H](O)[C@@H]1O | 1 | -3 | 7 | 9 | 0
CC(C)CNC(=O)[C@@]1(c2ccc([N+](=O)[O-])cc2)CC(=O)N(CC23CC4CC(CC(C4)C2)C3)[C@@H]1c1ccc(CO)cc1 | 1 | 0 | 5 | 5 | -1
c1ccc(CNc2nc(-c3cccs3)nc3ccccc23)cc1 | 0 | 1 | -66 | 0 | 43*
C[C@@H]1CN([C@@H](C)CO)C(=O)c2cc(-c3ccccc3F)cnc2O[C@@H]1CN(C)C(=O)NC1CCCC1 | 2 | -7 | 0 | -2 | 0
C[n+]1ccc(/C=C/c2cccs2)cc1 | 53* | -1 | -4 | -7 | 0
C[C@H](CO)N1C[C@H](C)[C@H](CN(C)S(=O)(=O)c2ccccc2)OCCCC[C@H](C)Oc2ccc(NS(=O)(=O)c3cn(C)cn3)cc2C1=O | 0 | -4 | 17 | 1 | 0
CCCN1[C@@H]2Cn3c(ccc(-c4cccnc4)c3=O)[C@H]1[C@@H](C(=O)NCCc1cn(C)cn1)[C@@H]2CO | 31* | -1 | -7 | -2 | 0
C[C@H]1CCCCO[C@@H](CN(C)C(=O)CCCN(C)C)[C@@H](C)CN([C@@H](C)CO)C(=O)c2cc(NC(=O)Nc3ccc(F)cc3)ccc2O1 | -9 | -6 | 52* | 9 | 0
COCCCNC(=O)/C=C1\Sc2ccccc2N(Cc2ccccc2F)C1=O | · | -3 | -10 | -40 | 0
O=C(C[C@@H]1CC[C@@H](NC(=O)NC2CCCCC2)[C@@H](CO)O1)NCc1ccc(F)cc1 | 0 | 39* | -1 | 1 | 0
CC(C)CCNC(=O)C(=O)NC1CCCC1 | -4 | 7 | -6 | -2 | 44*
C[C@@H]1CCCCO[C@H](CN(C)C(=O)c2ccccc2)[C@@H](C)CN([C@@H](C)CO)C(=O)c2cc(NC(=O)c3ccccc3)ccc2O1 | 0 | -1 | 13 | -6 | -1
CO[C@@H]1CN(C)C(=O)c2cc(NS(=O)(=O)c3ccc(F)cc3)ccc2OC[C@H](C)NC[C@@H]1C | -2 | 5 | -12 | -4 | 0
CN(C)C(=O)c1ccc(-c2ccccc2[C@@H]2[C@H](C#N)N(C(=O)C3CCC3)[C@H]2CO)cc1 | 0 | 2 | 1 | -1 | 0
CC(C)c1ccc(N2C(=O)C(Cl)=C(N3CCOCC3)C2=O)cc1 | 3 | 1 | -25 | 38* | 0
COc1cccc(S(=O)(=O)N(C)C[C@@H]2Oc3ncc(-c4cccc(C(F)(F)F)c4)cc3C(=O)N([C@H](C)CO)C[C@@H]2C)c1 | 2 | -3 | 17 | -1 | -1
SMILES | ERAP1 inh | DENV2 CPE | RAD52 anneal inh | MLL AF4-AF9 inh | FGF22 binding
O=C(N[C@H]1CC[C@H](CCNS(=O)(=O)c2ccc(Cl)cc2)O[C@@H]1CO)c1cnccn1 | 0 | 49* | -17 | -1 | 0
Nc1ncnc2c1ncn2C1O[C@H](CO)[C@@H](O)[C@@H]1O (stereo partly drawn) | -1 | 13 | -6 | 3 | 0
CN1c2ccc(-c3ccccc3)cc2[C@H]2[C@H](CCN2C(=O)c2ccncc2)[C@@H]1CO | -3 | -11 | -25 | 0 | 0
Cc1noc(C)c1NC(=O)Nc1ccc2c(c1)CC(=O)N([C@H](C)CO)C[C@H](C)[C@H](CN(C)C(=O)Nc1c(C)noc1C)O2 | -1 | -3 | 12 | -30 | 0
COc1cccc(COC(=O)CSCC(=O)Nc2ccc(C)cc2)c1OC | 0 | 72* | -6 | -1 | 0
COc1ccc(S(=O)(=O)Nc2cccc3c2O[C@@H](CN(C)C(=O)Nc2c(C)noc2C)[C@@H](C)CN([C@@H](C)CO)C3=O)cc1 | 8 | 26* | -3 | -3 | 0
OC(c1ccc(F)c(F)c1)c1nc(-c2ccccc2)cs1 (stereo not drawn) | 2 | 7 | 3 | -8 | 0
COc1ccc(/C(C)=N/N=C(\C)c2ccc(OC)cc2OC)c(OC)c1 | 1 | -3 | -25 | 1 | ·
N#C[C@@H]1[C@H](c2ccccc2C2=CCCCC2)[C@@H](CO)N1C(=O)c1ccccn1 | · | 27* | 8 | · | 0
C[C@H](CO)N1C[C@H](C)[C@@H](CN(C)C(=O)Nc2ccc(C(F)(F)F)cc2)Oc2ncc(-c3cccnc3)cc2C1=O | 1 | 30* | 8 | -2 | 0
CC(NC(=O)CN(C)S(=O)(=O)c1cccc2nsnc12)c1ccccc1 (stereo not drawn) | -3 | -3 | -1 | -6 | 0
CCOC(=O)c1ccc(N2C(=O)C3CC=CCC3C2=O)cc1 (stereo not drawn) | 2 | · | -10 | · | ·
C[C@H](CO)N1C[C@H](C)[C@H](CN(C)Cc2ccc(C(=O)Nc3ccccc3N)cc2)Oc2c(NS(=O)(=O)c3cn(C)cn3)cccc2C1=O | -2 | 34* | -1 | 7 | 0
NCCCNCCCCNCCCN | 5 | ? | 111* | ? | 0
Cc1ncccc1C(=O)N1CCCC(C(=O)c2ccc3c4c(cccc24)CC3)C1 (stereo not drawn) | 0 | -5 | -44 | 3 | 43*
CC(C)[C@H](NC(=O)OC(C)(C)C)C(=O)NCC1CCC(C(=O)N[C@@H](Cc2ccccc2)C(=O)O)CC1 (stereo partly drawn) | 1 | 40* | -2 | -3 | 0
